Results filed as inconclusive are left out. Where a call stands in place of a potency, no number is given. The source holds several records for some structures; these can differ, active in one and inactive in another. Activity calls are given as the source filed them. Unless noted, calls come from the whole dose curve.
Tests used:
[1] = Nuclear factor erythroid 2-related factor 2/antioxidant responsive element (Nrf2/ARE) small molecule agonists: qHTS cell viability counter screen in human keratinocytes (AID 1919968; active = well fitted curve in the direction sought with a large enough effect in the repeat runs; an effect the other way counts as inactive or inconclusive; note: nearly all actives have a fitted effect of over 55% in size; note: potency is the fitted concentration of half-maximal effect)
In short: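 Cells of the KeratinoSens line were plated at 1,500 per well and left for 5 h before compound transfer from DMSO stocks. After a 23 h incubation (37 C, 5% CO2), CellTiter-Fluor was added. Signal was taken as fluorescence intensity 1 h later.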

[2] = molecular target: Gonadotropin-releasing hormone receptor (Homo sapiens) (UniProt P30968); assay: Human gonadotropin-releasing hormone receptor (GnRHR) small molecule agonists, calcium flux assay in GnRHR-HEK293 cells (AID 1920063); note: nearly all actives have a fitted effect of over 35% in size
In short: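 Compounds dissolved in DMSO are pin-transferred onto dye-loaded GnRHR-HEK293 cells, which were seeded 18 h before at 37 C/5% CO2. Calcium signal is read as fluorescence intensity at 1 s intervals for 3 min.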

[3] = molecular target: KiSS-1 receptor (Homo sapiens) (UniProt Q969F8); assay: Human kisspeptin (KISS1R) small molecule agonists, calcium flux assay in KISS1R-HEK293 cells (AID 1920064; active = well fitted curve in the direction sought with a large enough effect in the repeat runs; an effect the other way counts as inactive or inconclusive)
In short: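 Cell line: HEK293, stable human KISS1R. Dye loading 1 h at 37 C after 18 h culture. Read: kinetic fluorescence, 480/540 nm, 3 min at 1 s intervals.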

[4] = G protein-coupled receptor (GPCR) small molecule agonists, calcium flux assay: HEK293 wild type cell line counter screen (AID 1920065)
In short: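 Tox21 10K compounds, 15 concentrations each in triplicate, pin-transferred in DMSO onto dye-loaded cells; kinetic read at 480/540 nm for 3 min, 1 s intervals.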

[5] = p53 small molecule agonists, cell-based qHTS assay with rat liver microsomes (AID 1963578)
In short: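 Agonist mode in p53RE-bla reporter cells, with compounds co-incubated 16 h at 37 C alongside 0.5 mg/mL rat liver microsomes and 0.5 mg/mL NADPH (final), followed by a 2 h LiveBLAzer detection step.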

[6] = p53 small molecule agonists, cell-based qHTS assay with human liver microsomes: qHTS cell viability counter screen (AID 1963579); note: nearly all actives have a fitted effect of over 45% in size
In short: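 Metabolically activated exposure: compounds, human liver microsomes and NADPH (0.5 mg/mL final apiece) were added to p53RE-bla cells seeded 5 h earlier, left 16 h at 37 C, and then assessed for viability by CellTiter-Glo luminescence.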

[7] = p53 small molecule agonists, cell-based qHTS assay with rat liver microsomes: qHTS cell viability counter screen (AID 1963580); note: nearly all actives have a fitted effect of over 45% in size
In short: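 Cytotoxicity counter screen: intracellular ATP read by CellTiter-Glo luminescence in the p53 reporter wells. HCT-116 p53RE-bla cells were treated for 16 h at 37 C alongside rat liver microsomes and NADPH, each 0.5 mg/mL final.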

[8] = p53 small molecule agonists, cell-based qHTS assay: qHTS cell viability counter screen (AID 1963581); note: nearly all actives have a fitted effect of over 45% in size
In short: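 ATP content measured by luminescence in HCT-116 p53RE-bla cells treated 16 h at 37 C, same wells as the reporter screen.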

[9] = molecular target: 5-hydroxytryptamine receptor 2A (Homo sapiens) (UniProt P28223); assay: 5-hydroxytryptamine receptor 2A (HTR2A) small molecule agonists, cell-based qHTS assay (AID 1963587); note: nearly all actives have a fitted effect of over 30% in size
In short: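 Kinetic calcium-flux fluorescence (2 min, 1 sec intervals) after compound addition in agonist mode. HTR2A-CHO cells were cultured 18 h, then dye-loaded 1 h at 37 C.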

[10] = molecular target: Muscarinic acetylcholine receptor M1 (Homo sapiens) (UniProt P11229); assay: Cholinergic receptor muscarinic 1 (CHRM1) small molecule antagonists, cell-based qHTS assay (AID 1963588); note: nearly all actives have a fitted effect of over 40% in size; note: potency is the fitted concentration of half-maximal effect
In short: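 Compounds were tested at 15 concentrations in three independent runs. Dye-loaded CHRM1-CHO cells were exposed 5 min at room temperature before stimulation by acetylcholine added at 50nM. Intracellular calcium was read kinetically on FDSS for 3 min.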

[11] = molecular target: Muscarinic acetylcholine receptor M1 (Homo sapiens) (UniProt P11229); assay: Cholinergic receptor muscarinic 1 (CHRM1) small molecule agonists, cell-based qHTS assay (AID 1963589); note: nearly all actives have a fitted effect of over 35% in size
In short: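 Homogeneous fluorescence calcium flux, agonist mode. Human M1-expressing CHO cells; compound dosed at 15 concentrations, three independent runs; signal sampled every 1 sec.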

[12] = cAMP Responsive Elements (CRE) small molecule antagonists, cell-based qHTS assay (AID 1963591; active = well fitted inhibition curve with a large enough effect in the signal ratio in the repeat runs, not every such curve was filed as active; the % refers to the signal ratio)
In short: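 First, CRE-bla HEK293T cells settled 18 h at 37 C. Next, compound and 0.25 uM final NKH477 were applied for 3 h. Last, LiveBLAzer B/G substrate was loaded for 2 h at room temperature.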

[13] = molecular target: Beta-2 adrenergic receptor (Homo sapiens) (UniProt P07550); assay: Adrenergic beta2 receptor (ADRB2) small molecule antagonists, cell-based qHTS assay (AID 1963592); note: series mostly up to about 92 µM; nearly all actives have a fitted effect of over 50% in size
In short: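 Assay format: CHO-ADRB2 cells, 18-20hr seeding at 37C/5% CO2, then compound plus 1nM isoproterenol agonist mix for 0.5hr RT. Homogeneous time-resolved fluorescence cAMP detection after 1hr, expressed as 665/615 nm ratio.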

[14] = molecular target: Beta-2 adrenergic receptor (Homo sapiens) (UniProt P07550); assay: Adrenergic beta2 receptor (ADRB2) small molecule agonists, cell-based qHTS assay (AID 1963593);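 note: CHO cells stably overexpressing human ADRB2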
In short: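 CHO cells stably over-expressing ADRB2 were plated overnight at 37C, then dosed with compounds plus a stimulation mix containing 100uM IBMX and 25uM Ro-20-1724 for 0.5hr at room temperature. cAMP was measured by HTRF competition, 1hr.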

[15] = molecular target: D(2) dopamine receptor (Homo sapiens) (UniProt P14416); assay: Dopamine D2 receptor (DRD2) small molecule agonists, cell-based qHTS assay (AID 1963594); note: nearly all actives have a fitted effect of over 35% in size
In short: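 cAMP accumulation in DRD2-HEK293 cells measured by HTRF after 1 h detection; compounds added 10 min before NKH477 (200nM […]) forskolin-analogue stimulation, 30 min at room temperature, with Ro20-1724 present at 0.1 mM final.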

[16] = molecular target: D(2) dopamine receptor (Homo sapiens) (UniProt P14416); assay: Dopamine D2 receptor (DRD2) small molecule antagonists, cell-based qHTS assay (AID 1963595; active = well fitted inhibition curve with a large enough effect in the signal ratio in the repeat runs, with a control signal flat; the % refers to the signal ratio)
In short: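 HEK293 cells stably expressing DRD2, preincubated with 0.1 mM Ro20-1724 and compounds 10 min, were stimulated with 200 nM NKH477 plus 12 nM quinpirole for 30 min at room temperature; cAMP measured by HTRF (665/620 nm).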

[17] = molecular target: 5-hydroxytryptamine receptor 2A (Homo sapiens) (UniProt P28223); assay: 5-hydroxytryptamine receptor 2A (HTR2A) small molecule antagonists, cell-based qHTS assay (AID 1963586); note: nearly all actives have a fitted effect of over 45% in size
In short: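 CHO cells stably expressing human HTR2A were plated for 18 h at 37 C, then loaded with calcium dye for 1 h. Compounds were preincubated 5 min at room temperature before DOI (4 nM solution) was added. Kinetic fluorescence was read for 3 min.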

[18] = cAMP Responsive Elements (CRE) small molecule agonists, cell-based qHTS assay (AID 1963590)
In short: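 HEK 293T cells stably bearing CRE-bla were plated at 2,000 cells per well and rested 18 h. Compounds, positive controls or DMSO were added for 3 h at 37 C. LiveBLAzer B/G substrate was then loaded for 2 h at room temperature.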

[19] = p53 small molecule agonists, cell-based qHTS assay (AID 1963582; active = well fitted activation curve with a large enough effect in the signal ratio in the repeat runs, not every such curve was filed as active; the % refers to the signal ratio)
In short: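 16 h compound exposure (37 C) of p53 response element–bla cells, preceded by 5 h recovery at 37 C/5% CO2; read-out via LiveBLAzer B/G FRET substrate, 2 h RT, fluorescence intensity.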

Chain of Beta-2 adrenergic receptor (Homo sapiens) (P07550 whole entry, looked up): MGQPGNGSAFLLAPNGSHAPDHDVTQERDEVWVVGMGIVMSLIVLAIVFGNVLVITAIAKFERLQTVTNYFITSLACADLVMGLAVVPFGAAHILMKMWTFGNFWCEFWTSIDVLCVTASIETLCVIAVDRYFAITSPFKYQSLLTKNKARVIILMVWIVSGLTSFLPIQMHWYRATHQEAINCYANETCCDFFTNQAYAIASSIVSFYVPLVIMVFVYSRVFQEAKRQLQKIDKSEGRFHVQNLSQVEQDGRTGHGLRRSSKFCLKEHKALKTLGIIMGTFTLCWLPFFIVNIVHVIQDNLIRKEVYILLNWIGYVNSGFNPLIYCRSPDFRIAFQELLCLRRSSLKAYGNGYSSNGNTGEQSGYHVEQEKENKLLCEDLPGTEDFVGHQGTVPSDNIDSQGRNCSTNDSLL
Chain of D(2) dopamine receptor (Homo sapiens) (P14416 whole entry, looked up): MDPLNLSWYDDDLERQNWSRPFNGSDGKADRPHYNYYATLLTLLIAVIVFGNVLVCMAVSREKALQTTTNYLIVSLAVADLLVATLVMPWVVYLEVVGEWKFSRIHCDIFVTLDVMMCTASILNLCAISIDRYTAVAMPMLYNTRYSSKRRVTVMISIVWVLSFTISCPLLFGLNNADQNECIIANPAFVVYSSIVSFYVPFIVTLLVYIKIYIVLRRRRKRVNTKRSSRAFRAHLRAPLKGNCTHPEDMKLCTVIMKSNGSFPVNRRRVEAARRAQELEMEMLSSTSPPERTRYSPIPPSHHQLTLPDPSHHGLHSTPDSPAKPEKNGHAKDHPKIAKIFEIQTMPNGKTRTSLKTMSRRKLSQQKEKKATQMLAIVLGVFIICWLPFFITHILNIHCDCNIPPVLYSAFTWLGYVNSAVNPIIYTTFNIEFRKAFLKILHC
Chain of 5-hydroxytryptamine receptor 2A (Homo sapiens) (P28223 whole entry, looked up): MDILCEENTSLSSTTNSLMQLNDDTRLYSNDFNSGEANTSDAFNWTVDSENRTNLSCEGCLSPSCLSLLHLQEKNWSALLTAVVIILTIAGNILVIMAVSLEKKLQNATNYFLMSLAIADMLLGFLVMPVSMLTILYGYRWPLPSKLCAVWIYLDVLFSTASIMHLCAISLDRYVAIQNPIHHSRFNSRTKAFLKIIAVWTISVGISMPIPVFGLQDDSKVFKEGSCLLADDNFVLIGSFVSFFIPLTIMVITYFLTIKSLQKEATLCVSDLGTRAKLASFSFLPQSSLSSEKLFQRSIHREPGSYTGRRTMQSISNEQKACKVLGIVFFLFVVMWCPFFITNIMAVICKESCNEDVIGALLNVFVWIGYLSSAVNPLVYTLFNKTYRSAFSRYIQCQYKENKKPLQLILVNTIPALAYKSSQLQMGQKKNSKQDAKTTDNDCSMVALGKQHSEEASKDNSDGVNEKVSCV
Chain of Muscarinic acetylcholine receptor M1 (Homo sapiens) (P11229 whole entry, looked up): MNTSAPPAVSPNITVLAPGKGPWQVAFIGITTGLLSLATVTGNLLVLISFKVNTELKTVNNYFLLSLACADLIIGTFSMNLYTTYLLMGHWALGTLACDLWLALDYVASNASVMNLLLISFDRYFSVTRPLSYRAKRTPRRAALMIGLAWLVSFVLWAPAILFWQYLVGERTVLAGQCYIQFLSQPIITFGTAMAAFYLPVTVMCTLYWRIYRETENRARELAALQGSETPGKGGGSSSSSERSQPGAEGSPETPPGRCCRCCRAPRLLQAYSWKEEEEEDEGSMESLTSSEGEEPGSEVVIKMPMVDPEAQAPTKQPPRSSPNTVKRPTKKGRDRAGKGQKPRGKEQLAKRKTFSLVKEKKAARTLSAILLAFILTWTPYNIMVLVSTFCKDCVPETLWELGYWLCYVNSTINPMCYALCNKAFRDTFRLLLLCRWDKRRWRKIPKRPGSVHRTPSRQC
Chain of KiSS-1 receptor (Homo sapiens) (Q969F8 whole entry, looked up): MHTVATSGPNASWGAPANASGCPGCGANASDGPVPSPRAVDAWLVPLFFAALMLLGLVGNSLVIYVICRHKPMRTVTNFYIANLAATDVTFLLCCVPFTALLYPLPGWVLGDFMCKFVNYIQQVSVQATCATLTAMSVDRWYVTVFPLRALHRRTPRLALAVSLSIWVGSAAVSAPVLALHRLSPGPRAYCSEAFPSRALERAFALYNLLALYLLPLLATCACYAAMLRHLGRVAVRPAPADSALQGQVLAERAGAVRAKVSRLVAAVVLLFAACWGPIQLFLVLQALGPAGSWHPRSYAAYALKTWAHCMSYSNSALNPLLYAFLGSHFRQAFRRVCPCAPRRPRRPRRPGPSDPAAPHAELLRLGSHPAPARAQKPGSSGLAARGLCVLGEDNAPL
Chain of Gonadotropin-releasing hormone receptor (Homo sapiens) (P30968 whole entry, looked up): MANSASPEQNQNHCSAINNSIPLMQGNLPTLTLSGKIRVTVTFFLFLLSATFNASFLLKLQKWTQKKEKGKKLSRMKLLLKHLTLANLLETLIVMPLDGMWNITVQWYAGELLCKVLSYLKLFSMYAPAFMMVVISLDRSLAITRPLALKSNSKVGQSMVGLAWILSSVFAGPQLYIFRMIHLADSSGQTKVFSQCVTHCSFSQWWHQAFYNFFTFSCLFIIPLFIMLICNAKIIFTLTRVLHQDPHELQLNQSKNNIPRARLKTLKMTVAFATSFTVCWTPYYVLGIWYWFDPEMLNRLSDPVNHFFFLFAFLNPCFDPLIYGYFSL

SMILES | Potency [1] | Potency [2] | Potency [3] | Potency [4] | Potency [5] | Potency [6] | Potency [7] | Potency [8] | Potency [9] | Potency [10] | Potency [11] | Potency [12] | Potency [13] | Potency [14] | Potency [15] | Potency [16] | Potency [17] | Potency [18] | Potency [19]
O=C(c1ccccc1)c1ccc(O)cc1O | inactive | inactive | inactive | inactive | inactive | inactive | inactive | inactive | inactive | 19.2 µM (active) and inactive | inactive | inactive | inactive | inactive | inactive | inactive |  |  | 
C=O | inactive | inactive | inactive | inactive |  | inactive | inactive | inactive | inactive | inactive | inactive | inactive | inactive |  | inactive | inactive | inactive | inactive | 
O=C(O)c1ccccc1C(=O)OCc1ccccc1 | inactive | inactive | inactive | inactive | inactive | inactive | inactive |  | inactive | inactive | inactive | inactive | inactive |  | inactive | inactive | inactive |  | inactive
CO[C@@H]1[C@@H](OC)[C@H](C)[C@@](O)(CC(=O)O)O[C@H]1[C@H](C)[C@H]1O[C@@]2(CC[C@@](C)([C@H]3CC[C@@](C)([C@@H]4O[C@@H]([C@H]5O[C@](C)(O)[C@H](C)C[C@@H]5C)C[C@@H]4OC4C[C@H](OC)[C@@H](OC)[C@H](C)O4)O3)O2)C[C@H](O)[C@H]1C (stereo not given in full) | 237 nM (active) | inactive | inactive | inactive | inactive |  | inactive |  |  |  |  |  | inactive | inactive | inactive | inactive |  | inactive | 
Cc1cc(O)c2c(O)c3c(O)cccc3cc2c1 | inactive | inactive | inactive | inactive | inactive | inactive | inactive | inactive |  | inactive | inactive |  |  |  | inactive | inactive |  |  | 
c1cnc(N2CCN(Cc3ccc4c(c3)OCO4)CC2)nc1 | inactive | inactive | inactive | inactive | inactive |  | inactive | inactive | inactive |  | inactive | inactive | inactive |  |  | inactive | inactive | inactive | inactive
Cc1c(-c2cccnc2)c2ccccc2n1CCCCC(=O)O | inactive | inactive | inactive | inactive | inactive | inactive | inactive |  | inactive | inactive | inactive |  | inactive |  | inactive |  | inactive |  | inactive
C[C@H]1c2cccc(O)c2C(O)=C2C(=O)[C@]3(O)C(O)=C(C(N)=O)C(=O)[C@@H](N(C)C)[C@@H]3[C@@H](O)[C@@H]21 | inactive | inactive | inactive | inactive |  | inactive | inactive | inactive | inactive | inactive | inactive |  |  | inactive | inactive | inactive | inactive |  | inactive
